PfHsp90 set2: growth inhibition of yeast expressing Plasmodium Hsp90 | inhibition, % at 9.4 µM | S. cerevisiae expressing PfHsp90, BacTiter-Glo ATP, 48 h; yeast lacking PDR1 and PDR3 efflux regulators | hit rate 0.32% among 310,000;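 active means every replicate shows inhibition above about 80%, whatever the replicate mean, limit read from the data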;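 further: 0% = DMSO neutral controls and 100% = 20 µM radicicol positive controls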
tim10-1 inh: tim10-1 yeast growth inhibition. S. cerevisiae tim10-1 ts strain growth, BacTiter-Glo, 24 h. hit rate 2.2% among 330,000. inhibition, % at 20 µM. AID 463190;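 active means inhibition of at least 40%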;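 further: mutant grown at 25 °C; 0% = DMSO wells with yeast and 100% = wells holding no yeast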
V-ATPase pH: yeast V-ATPase proton transport regulation by pHLuorin | S. cerevisiae, pHLuorin cytosolic pH fluorescence | response, % at 10 µM | hit rate 0.37% among 350,000; in the data active means response mostly above about 7.3%, no sharp cut-off; inactive means mostly below about 5.4%; further: actives read high
tim23-1 inh: inhibits growth of tim23-1 mutant yeast | S. cerevisiae tim23-1 growth, BacTiter-Glo luminescence, 24 h | inhibition, % at 20 µM | hit rate 1.3% among 330,000 | AID 463212;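 active means growth inhibition of the mutant yeast at or above 50%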;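 further: temperature-sensitive mutant grown at 25 °C; plate controls were DMSO-treated mutant yeast for no effect and medium wells lacking yeast for full effect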
TIM10 inh: growth inhibitors of TIM10 yeast strain | S. cerevisiae TIM10 strain growth, BacTiter-Glo luminescence, 24 h | inhibition, % at 10 µM | hit rate 1.4% among 330,000 | AID 463195;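 active means inhibition of 40% or more at the single tested concentration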;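 further: wild-type TIM10 isogenic control strain grown at permissive 25 °C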
tim10-1 conf: confirmation of tim10-1 mutant yeast growth inhibitors; shares compounds with tim10-1 inh; S. cerevisiae tim10-1 ts strain growth, BacTiter-Glo, 24 h; inhibition, % at 20 µM; hit rate 56% among 7,400; AID 463213;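 active means inhibition of yeast growth at or above a set limit in either of two repeat tests at 20 µM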;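 further: tim10-1 mutant grown at permissive 25 °C to find synthetic lethal compounds; 0% = DMSO yeast wells and 100% = medium wells without yeast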
Numbers without * were called inactive. The list is not random: actives were taken first. Their share in the collection is about 3.7%.

CN1C2Cc3c(n(C)c4ccccc34)C1CC=C2CO (stereo unspecified) was read as tim10-1 inh -5.0, V-ATPase pH -1.9, tim23-1 inh -6.3 and TIM10 inh -12.6.
For CSc1ccccc1NC(=O)CN(c1cccc(C)c1)S(C)(=O)=O the results were PfHsp90 set2 -21.4, tim10-1 inh 22.9, V-ATPase pH 13.1*, tim23-1 inh 22.6 and TIM10 inh 14.1.
Cc1ccnc(SCCn2c(N3CC(C)CC(C)C3)nc3c2c(=O)n(C)c(=O)n3C)n1 (stereo unspecified) was read as PfHsp90 set2 -14.0, tim10-1 inh 44.3*, V-ATPase pH -0.5, tim23-1 inh 42.1, TIM10 inh 27.3 and tim10-1 conf 30.2.
`COc1cc(C(=O)NC(=S)Nc2ccc(Cc3ccncc3)cc2)cc(OC)c1OC` gave PfHsp90 set2 -5.0, tim10-1 inh 46.5*, V-ATPase pH 4.4, tim23-1 inh 40.1, TIM10 inh 13.9 and tim10-1 conf 35.4*.
Screening CCOc1ccc(CN(C)C(=O)CNC(=O)C2CCCCC2)cc1 returned PfHsp90 set2 6.8, tim10-1 inh -4.2, V-ATPase pH 6.2, tim23-1 inh 8.6 and TIM10 inh 10.7.
`CN(C)S(=O)(=O)c1cccc(NC(=O)CCCC2CCCCC2)c1` gave PfHsp90 set2 19.0, tim10-1 inh 40.6*, V-ATPase pH -3.2, tim23-1 inh 27.0, TIM10 inh 17.4 and tim10-1 conf 24.8.
For Cc1ccc(S(=O)(=O)N2CCN(CC(=O)Nc3ccc(N4CCOCC4)cc3)CC2)cc1C the results were PfHsp90 set2 -32.3, tim10-1 inh 17.5, V-ATPase pH 3.3, tim23-1 inh 19.4 and TIM10 inh 4.1.
Nc1ccn([C@@H]2O[C@H](CNC(=O)[C@H]3CCC(=O)N3)[C@@H](O)[C@H]2O)c(=O)n1 was read as V-ATPase pH 1.2.
`Nc1ccccc1Nc1cc(-c2cccc(Cl)c2)nn1-c1ccccc1` gave PfHsp90 set2 -7.5, tim10-1 inh 40.4*, V-ATPase pH 4.0, tim23-1 inh 38.3, TIM10 inh 25.7 and tim10-1 conf 34.1*.
For C=C(C)C1CC=C(C)/C(=N/NC(=O)CNc2ccc(OCC)cc2)C1 (stereo unspecified) the results were PfHsp90 set2 -1.5, tim10-1 inh 42.3*, V-ATPase pH 2.1, tim23-1 inh 28.3, TIM10 inh 4.1 and tim10-1 conf 29.9.
For Cc1cc(C)nc(SCC(=O)c2ccc(F)cc2)n1 the results were PfHsp90 set2 -13.0, tim10-1 inh 1.1, V-ATPase pH 0.1, tim23-1 inh 19.1 and TIM10 inh 12.1.
`COC(=O)COc1ccc(S(=O)(=O)N2CCCCCC2)cc1C` gave PfHsp90 set2 20.0, tim10-1 inh 8.1, V-ATPase pH -2.9, tim23-1 inh 6.7 and TIM10 inh 2.8.
For NC(=O)CSc1nnnn1-c1cccc(Cl)c1 the results were PfHsp90 set2 24.5, tim10-1 inh 7.5, V-ATPase pH 2.5, tim23-1 inh 5.8 and TIM10 inh 12.0.
Screening CCCCc1cc(=O)oc2cc(OC(C)C(=O)NCc3ccccn3)c(Cl)cc12 (stereo unspecified) returned PfHsp90 set2 -60.9, tim10-1 inh 41.3*, V-ATPase pH 3.6, tim23-1 inh 24.4, TIM10 inh 5.2 and tim10-1 conf -36.0.
Cc1cccn2cc(-c3ccccc3)nc12 was read as PfHsp90 set2 -22.8, tim10-1 inh 16.2, V-ATPase pH -2.6, tim23-1 inh 17.9 and TIM10 inh -0.4.
For Nc1c(C(=O)c2cccs2)oc2ccccc12 the results were PfHsp90 set2 20.3, tim10-1 inh 18.3, V-ATPase pH -1.1, tim23-1 inh 40.5 and TIM10 inh 27.0.
Screening COc1ccc(-c2nnc(COc3ccc4ccccc4c3)o2)cc1OC returned PfHsp90 set2 -36.3, tim10-1 inh 43.5*, V-ATPase pH 2.9, tim23-1 inh -2.7, TIM10 inh 5.7 and tim10-1 conf 11.7.
`Cc1cccc(NC(=S)NNC(=O)c2cccc([N+](=O)[O-])c2)c1` gave PfHsp90 set2 5.2, tim10-1 inh 10.4, V-ATPase pH -0.5, tim23-1 inh 10.1 and TIM10 inh 16.4.

Source: PubChem BioAssay
